# Shiga toxin inh – blocks Shiga toxin action in Vero cells | inhibition, % at 38.7 µM | actives 9.2% (n = 290,000) | Vero cells, Shiga toxin protein synthesis inhibition reporter | AID 2315; in the data active = inhibition mostly above about 28%, no sharp cut-off; inactive = mostly below about 43%; also: 0% is about no effect
# Pf growth 96h – P. falciparum growth inhibition at 96 hour, primary screen for plastid delayed-death inhibitors. P. falciparum luciferase reporter growth, 96 h. Potency, µM (doses to about 28.7 µM), without a hit: at the top dose activity change, negative = inhibition, most hits filed as inhibitors. actives 6.9% (n = 320,000). AID 504834; also: potency is read from the fitted curve at half-maximal effect; % is scaled to controls: 0 for no effect and ±100 for the full control effect
#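 Delayed-death screen, second-generation endpoint: infected erythrocytes, 2% hematocrit, 0.05% parasitemia final; 96 hours at 37 C, 5% CO2; luciferase detection reagent; luminescence decrease equals reduced growth.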
# CHX counter – counter-screen hit for Shiga toxin inhibitors, cycloheximide; actives 12% (n = 300,000); max response, %; cell reporter, cycloheximide protein synthesis inhibition counterscreen; in the data active = max response mostly above about 13%, no sharp cut-off; inactive = mostly below about 14%; also: read at 38.3 µM for the half of the compounds with a filed dose; 0% is about no effect
# NS1 inh – influenza NS1 inhibition; Potency, µM (titrated, usually from 46.1 µM), for the others: at the top dose activity, positive = more growth; actives 0.4% (n = 270,000); AID 2326; calls by dose curve; also: potency is read from the fitted curve at half-maximal effect; actives are rising curves; nearly all actives have a fitted effect of over 50% in size
#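 Recovery from NS1-induced slow growth read by OD600 in budding yeast switched to galactose assay medium (pH 6.0, -URA) at 1:100 dilution. Compound 23 nl per well; the matching strain lacking NS1 serves as control.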
# Pf growth 48h – P. falciparum growth inhibition at 48 hours (one generation); actives 5.9% (n = 310,000); AID 504832; P. falciparum luciferase growth in erythrocytes, 48 h; Potency, µM (series often up to 28.7 µM), without a hit: at the highest dose activity change, negative = inhibition, most hits filed as inhibitors; also: potency is read from the fitted curve at half-maximal effect; % is scaled to controls: 0 for no effect and ±100 for the full control effect
#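 Luciferase-expressing parasites in RBCs, 2% Hct / 0.1% parasitemia final; RPMI 1640 + 0.5% Albumax; 37 C, 5% CO2, one generation; luminescence read-out, lower signal = inhibition.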
# An asterisk follows results filed as active; i = inactive; ? = inconclusive; nt = no result given; [ ] = remark or other dose. A selection: hits, their analogues and other compounds. The true share with any hit is near 21%. Unless noted, calls follow the shape of the dose curve; as a rule, active = well fitted inhibition curve with a large enough effect; inconclusive = small, poorly fitted or top-dose-only effect, or another doubt; inactive = no such curve, though single readings can be large or run the other way.
SMILES,Shiga toxin inh,Pf growth 96h,CHX counter,NS1 inh,Pf growth 48h
CCN(CC)CCCNC(=O)c1cc(-c2ccc3c(c2)OCO3)on1,25.7,-14.3%,5.9,5.7%,10.8%
Cc1ccc(N(CC(=O)N2CC(=O)Nc3ccccc32)S(=O)(=O)c2ccc3c(c2)OCCO3)cc1,-3.3,?,-0.6,4.7%,11.7µM*
CC(C)CN(CC(C)C)C(=O)CS(=O)(=O)Cc1ccccc1,5.4,-2.9%,4.2,14.8%,3.7%
OCCSc1nncn1/N=C/c1c[nH]c2ccccc12,43.8,34.2%,-1.3,-1.0%,12.4%
O=C(CSCC(=O)Nc1ccccc1)N/N=C/c1c(O)ccc2ccccc12,7.8,1.85µM*,19.4,-3.5%,2.62µM*
Cc1ccc(OCC(=O)Nc2ccc3c(c2)OCO3)c([N+](=O)[O-])n1,54.4*,126.1%,27.6*,6.4%,119.9%
CCOC(=O)c1c(NC(=O)/C=C\C(=O)O)sc(C)c1-c1ccccc1,-14.8,-3.3%,-2.8,-4.8%,?
O=S(=O)(c1ccc(OCC2CO2)cc1)c1ccc(OCC2CO2)cc1 (stereo unspecified),2.7,?,-1.7,-0.2%,-7.3%
COc1ccccc1OCc1nc(C#N)c(NCc2ccco2)o1,15.3,11.7µM*,8.4,-53.0%,-19.7%
CC(Sc1ncnc2sc(-c3ccccc3)cc12)C(N)=O (stereo unspecified),-16.9,-14.5%,-4.7,-7.5%,24.9%
CC(NS(=O)(=O)c1ccc(Cl)cc1)C(=O)N1CCOCC1 (stereo unspecified),2.1,138.3%,-3.4,11.9%,-18.9%
O=[N+]([O-])c1cccc(N/N=C/c2cccc(O)c2O)c1,85.3*,0.9%[5.75 µM],39.8*,nt,?
Cn1c(SCC2CCCO2)nnc1-c1ccc([N+](=O)[O-])cc1 (stereo unspecified),16.8,?,10.7,7.1%,-1.7%
COc1ccc(C)cc1NC(=O)c1cc2ccccc2cc1OCC(=O)NCc1ccco1,7.5,?,29.7*,?,nt
COc1ccc(S(=O)(=O)N2CCN(C3Cc4ccccc4C3)CC2)cc1,14.2,10.4µM*,7.8,-0.7%,47.8%
O=C1Nc2ccccc2OC1CC(=O)N1CCN(c2cccc(C(F)(F)F)c2)CC1 (stereo unspecified),-11.9,31.5%,-2.8,-50.0%,nt
Cc1cc(C)c(C(CC(=O)c2cccs2)C(C#N)C#N)c(C)c1 (stereo unspecified),83.7*,46.3%,61.1*,-20.1%,80.5%
COc1cccc(CNC(=O)Cn2c(=O)n(CCC(=O)N3CCCCC3)c(=O)c3sccc32)c1,5.0,0.0%,-10.1,4.3%,-0.6%
COc1ccc(NC(=O)CSc2nccc(C)n2)cc1,2.0,nt,6.3,2.2%,46.3%
Cc1ccc(S(=O)(=O)NC(=O)NC(C)Cc2ccccc2)cc1 (stereo unspecified),55.7,16.6%,19.8*,-1.9%,0.6%
CN(C)S(=O)(=O)c1ccc(N2CCCC2)c(C(=O)Nc2ccc(C(N)=O)cc2)c1,nt,-2.6%,nt,nt,?
COc1ccc(-c2ccc(-c3nnc(-c4cc(OC)ccc4OC)o3)cc2)cc1,-4.8,-19.3%,-3.5,-1.8%,10.2%
CCOc1ccc(-c2nc(CN3CCCC(C(=O)N4CCOCC4)C3)c(C)o2)cc1 (stereo unspecified),31.0*,92.1%,17.6*,3.8%,?
COC(=O)c1cc(OC)c(OC)cc1NC(=O)c1ccc(Br)o1,nt,nt,nt,16.4%,nt
O=C(CCc1nnc2n(Cc3ccc(Cl)cc3)c(=O)c3ccccc3n12)N1CCN(c2ccccn2)CC1,-2.8,?,-1.7,-4.5%,?
SMILES,Shiga toxin inh,Pf growth 96h,CHX counter,NS1 inh,Pf growth 48h
CC(C)c1ccc(O)c(O)c(=O)c1 (tested in a mixture with another compound),nt,nt,nt,-65.4%,nt
CCCc1noc(-c2ccc(-c3ccccc3)cc2)n1,145.8*,nt,65.5*,-63.5%,96.0%
COc1ccc(-n2nc(C)c3sc(C)nc3c2=O)cc1,46.2,39.5%,9.6*,1.9%,15.0%
COc1ccc(OC)c(/C=C2\S/C(=N/NC(=O)c3ccc4ccccc4c3)NC2=O)c1,-6.3,6.57µM*,0.7,7.7%,6.7%
N#CC(C#N)=Cc1ccc(NC(=O)c2ccc(Br)cc2)cc1,75.3*,6.6%,47.2*,-44.6%,11.3%
Nc1[nH]n2c(=O)cc(-c3ccccc3)nc2c1N=Nc1ccc2c(c1)OCO2,21.6,-24.9%,0.8,?,0.0%
Cc1ccc(C2NC(=O)c3ccccc3N2)s1 (stereo unspecified),47.7*,?,29.6*,-1.4%,104.2%
CCOC(=O)C1(C)/C(=N/Nc2ccccc2Cl)C(=O)C(=O)N1c1ccccc1 (stereo unspecified),-19.2,nt,-0.7,5.3%,14.7%
COc1ccc(/C=N/NC(=S)Nc2cccc(C(=O)O)c2)cc1,155.6*,-10.7%,40.6*,nt,318.6%
CCOC(=O)CN1C(=O)CC(c2ccc([N+](=O)[O-])cc2)C1=O (stereo unspecified),-3.9,7.38µM*,-2.8,26.4%,19.2%
CCOc1ccc(-c2nc(CS(=O)(=O)CC(=O)NCc3ccc(F)cc3)c(C)o2)cc1,19.9*,-21.4%,11.7*,26.0%,-4.6%
CN(c1ccccc1)c1nc(N)c([N+](=O)[O-])c(N2CCCCCC2)n1,56.4*,-19.0%,21.4*,-5.2%,?
CN(CC(=O)Nc1ccccc1Cl)C(=O)COC(=O)C1CC1,nt,?,nt,nt,1.8%
Cc1ccc(NC(=O)N2C3CCCC2CC(NC(=O)C2CC2)C3)cc1 (stereo unspecified),-8.6,12.6%,-1.4,-1.7%,-14.2%
O=C(COc1ccccc1Cl)N1CCc2ccccc2C1,nt,10.1%,4.1,-28.3%,0.1%
Cc1sc(NC(=O)C2C3CCC(C3)C2C(=O)O)c(C(N)=O)c1-c1ccc(C(C)(C)C)cc1 (stereo unspecified),-3.0,?,2.0,0.6%,-18.4%
COc1ccc(CNc2nc3c(c(=O)n(Cc4ccc(Cl)cc4)c(=O)n3C)n2C)cc1,-11.4,?,1.8,9.5%,2.62µM*
Cc1ccc(NC(=O)c2ccccc2-c2ccc(C(F)(F)F)cc2)cc1S(=O)(=O)N1CCOCC1,-4.7,?,-1.5,-5.2%,?
COc1ccc(C2CC(c3ccccc3)=NN2S(=O)(=O)c2ccccc2)cc1 (stereo unspecified),55.1*,?,34.2*,-39.3%,?
CCCc1nc(SCc2ccc(OCC)cc2)n[nH]1,68.6,-15.8%,4.8,-0.8%,-17.9%
COc1cccc(CNc2ccc3c(c2)CCC3)c1,153.4*,31.4%,117.8*,0.9%,nt
CC1CCc2sc(C(=O)Nc3ccc(C(N)=O)cc3)cc2C1 (stereo unspecified),23.0,2.8%,32.3*,-0.6%,0.5%
CC(C)COC(=O)CCNc1n[nH]c(=O)[nH]c1=O,1.3,9.28µM*,-0.6,19.3%,0.0%
COc1ccccc1Nc1nc(N)nc(CSc2nccc(C)n2)n1,-2.6,0.928µM*,-1.9,-8.6%,6.0%

# Screening results from PubChem BioAssay.
